Experimental data from PubChem BioAssay (NCI).
The panel holds about 83,000 compounds, 20% with a hit somewhere; the sample as a whole holds those more often.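 Values shown are percent growth following 48 h exposure of cells in 96-well plates to a single concentration of compound; below 10 was considered active.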 Values without a mark were called inactive. Activity calls are given as the source filed them.

System: COLO 205 colon
Assay: NCI-60 one-dose screen, 48 h (100 = growth as untreated, 0 = no growth, -100 = all killed)
Details: 10 µM unless noted

**Q.** Which growth does the source give for `Cc1nc2sc(C(=O)Nc3cccc(Cl)c3C)c(N)c2cc1C(=O)/C=C/c1ccccc1` here?
**A.** Its growth is -5.18% (active).

**Q.** `CN1CCN(Cc2ccc(NC(=O)c3cncc(C#Cc4cnc(N)cc4C#N)c3)cc2C(F)(F)F)CC1` was tested. Which growth did it give?
**A.** The growth was -31.2% (active).

**Q.** Which growth does the source give for `c1cc(OCCN2CCCC2)ccc1CNc1ccc2nc(CCC3CCCCC3)[nH]c2c1` here?
**A.** Its growth is -73.9% (active).

**Q.** Which growth does the source give for `CCN(CC)CCOc1ccc2c(-c3ccccc3)c(-c3ccc(OC)cc3)c(=O)oc2c1` here?
**A.** Its growth is -38.8% (active).

**Q.** With `O=C1/C(=C/c2c[nH]c(=O)[nH]c2=O)SC(=S)N1Cc1ccccc1` as the compound, how does the growth read?
**A.** Its growth is 88.2%.

**Q.** For `CCN(CC)CCCNc1cc(OC)c(OC)c2cccnc12`, which growth is on record?
**A.** Its growth is 98.4%.

**Q.** With `COc1cc(Cc2cc(OC)c(O)c(OC)c2)cc(OC)c1O` as the compound, how does the growth read?
**A.** Its growth is 109%.

**Q.** With `CSc1ccc(N2C(=N)C(=S)N(c3ccc(C)cc3)C2=O)cc1` as the compound, how does the growth read?
**A.** Its growth is 98%.

**Q.** For `CCOC(=O)/C(=C(/C)NCC(C)C)c1cc(O)c(O)c2c(C)cc(=O)[nH]c12`, which growth is on record?
**A.** Its growth is 99.7%.

**Q.** Which growth does the source give for `C/C(=C(\c1ccc(OCCN2CCCCCC2)cc1)c1ccc(OC(=O)c2ccccc2)cc1)c1ccc(Cl)cc1` here?
**A.** The growth was 4.38% (active).

**Q.** `COCCn1cc(-c2csc(-c3c[nH]c4ccc(F)cc34)n2)c2cccnc21` was tested. Which growth did it give?
**A.** The growth was 11.5%.

**Q.** How did the growth turn out when `Cc1ccc2cnc(N)c(C#Cc3cc(C(=O)Nc4ccc(CN5CCN(C)CC5)c(C(F)(F)F)c4)cnc3C)c2c1` was run?
**A.** The growth was -41.2% (active).

**Q.** How did the growth turn out when `O=C(NNc1nc2cc(F)ccc2n2c(CN3CCOCC3)ccc12)c1ccccc1` was run?
**A.** Its growth is 1.54% (active).

**Q.** Which growth does the source give for `COc1ccc(-c2nc(SCC(=O)Nc3nc4ccc(C)cc4s3)[nH]c(=O)c2C#N)cc1OC` here?
**A.** The growth was 115%.

**Q.** How did the growth turn out when `CCOC(=O)c1ccc[nH]1` was run?
**A.** Its growth is 134%.

**Q.** With `COc1cc(Cc2cc(-c3ccccc3)nn(Cc3ccccc3)c2=O)cc(OC)c1OC` as the compound, how does the growth read?
**A.** The growth was 15.5%.

**Q.** How did the growth turn out when `O=C(Nc1ccc(Nc2ccncc2)cc1)c1ccc(Nc2ccnc3ccc([N+](=O)[O-])cc23)cc1` was run?
**A.** The growth was 131%.

**Q.** For `C[C@H]1[C@H](C)CC[C@]2(C(=O)NCCNCCN)CC[C@]3(C)C(=CC[C@@H]4[C@@]5(C)CCC(=O)C(C)(C)[C@@H]5CC[C@]43C)[C@H]12`, which growth is on record?
**A.** Its growth is -49.9% (active).

**Q.** For `COc1ccc(C/C(C)=C(\c2ccc(Cl)cc2)c2ccc(OCCN3CCCC3)cc2)cc1`, which growth is on record?
**A.** Its growth is 47.8%.

**Q.** Which growth does the source give for `CCOc1ccc(NC(=O)Nc2ccc(OCC)cc2)cc1` here?
**A.** The growth was 104%.

**Q.** `Cc1ccc(NC(=O)c2cc3ccccc3cc2O)c(C)c1` was tested. Which growth did it give?
**A.** The growth was 78.5%.

**Q.** `COC(=O)c1c2c(c[n+]([O-])c1C)C(=O)C=C(NCc1ccccc1)C2=O` was tested. Which growth did it give?
**A.** The growth was -73.7% (active).

**Q.** For `C=C1C(=O)O[C@H]2[C@H]1CC/C(CNC(=O)Cc1c[nH]c3ccccc13)=C\CC[C@@]1(C)O[C@@H]21`, which growth is on record?
**A.** Its growth is -74.9% (active).

**Q.** How did the growth turn out when `C#CCOc1ccc2nc(CCl)c(Cl)c(Nc3cccc(C(F)(F)F)c3)c2c1` was run?
**A.** The growth was 80%.

**Q.** `O=C1/C(=C/c2cccc(Br)c2)COc2ccc(O)cc21` was tested. Which growth did it give?
**A.** Its growth is 84.5%.

**Q.** How did the growth turn out when `CCN(CC)CCOc1ccc(/C(=C(\C)Cc2ccc(OC)cc2)c2ccc(OC(=O)NCc3ccccc3)cc2)cc1` was run?
**A.** The growth was -56.1% (active).

**Q.** Which growth does the source give for `O=C(CCCCCCCC(=O)N1CCCCC1)N1CCCCC1` here?
**A.** The growth was 113%.

**Q.** With `Cc1ccc(-c2nc(SCC(=O)N3CCN(c4cc5c(cc4F)c(=O)c(C(=O)O)cn5C4CC4)CC3)nc(Cl)c2C#N)cc1` as the compound, how does the growth read?
**A.** The growth was 108%.

**Q.** For `CSc1ccc2c3c(n(C[C@H](O)CO)c(=O)c2c1)-c1ccccc1C3=O`, which growth is on record?
**A.** The growth was 54.2%.

**Q.** Which growth does the source give for `Cc1cn(C)cn1` here?
**A.** Its growth is 125%.

**Q.** For `C#Cc1cccc(Nc2ncnc3cc(NC(=O)CCl)ccc23)c1`, which growth is on record?
**A.** Its growth is -70.4% (active).

**Q.** For `O=S(=O)(NCCNc1nccc(-c2c(-c3ccc(F)c(O)c3)nc3sccn23)n1)c1ccc(Cl)cc1`, which growth is on record?
**A.** Its growth is 17.6%.

**Q.** With `COc1ccc(C(O)c2cc3c(N)c(C(=O)Nc4cccc5ccccc45)sc3nc2C)cc1` (stereo not given) as the compound, how does the growth read?
**A.** Its growth is -34.3% (active).

**Q.** Which growth does the source give for `O=C(Nc1cc(Cl)ccc1O)c1ccccc1Nc1ccnc(C(F)(F)F)c1` here?
**A.** The growth was 79.6%.

**Q.** Which growth does the source give for `COc1ccc(/C=C2\c3cc(OC)c(OC)c(OC)c3CC[C@@H]2O)cc1F` here?
**A.** Its growth is 2.26% (active).

**Q.** How did the growth turn out when `CCN(CC)C(=O)C1=C(C)NC(=O)NC1c1ccc2c(c1)OCO2` (stereo not given) was run?
**A.** Its growth is 114%.

**Q.** `COc1ccc(C=Nc2c(C(=O)Nc3cccc(Cl)c3C)sc3nc(C)c(C(=O)/C=C/c4ccc(OC)cc4)cc23)cc1` was tested. Which growth did it give?
**A.** The growth was 11.2%.

**Q.** `CC(C)(C)c1ccc(S(=O)(=O)Oc2ccc(-c3sc4cc(OS(=O)(=O)c5ccc(C(C)(C)C)cc5)ccc4c3C(=O)c3ccc(OCCN4CCCCC4)cc3)cc2)cc1` was tested. Which growth did it give?
**A.** Its growth is 101%.

**Q.** With `COc1cc(/C=C/c2cc(/C=C/c3ccc(O)c(OC)c3)n(C(=O)Nc3ccc(Cl)cc3)n2)ccc1O` as the compound, how does the growth read?
**A.** The growth was 7.57% (active).

**Q.** `O=c1cc(CP(=O)(O)O)c2cc(O)c(-c3ccccc3)cc2o1` was tested. Which growth did it give?
**A.** Its growth is 108%.
